In PubChem BioAssay AID2546 (National Center for Advancing Translational Sciences (NCATS), 2010):
The whole screen tested about 310,000 compounds, of which about 11,000 (3.5%) were called active. Another 8% or so got no clear call; they are omitted. The list comes from a sample in which actives are over-represented; it also holds similar structures and randomly drawn compounds. Unmarked numbers belong to inactive results. Calls follow the shape of the dose curve; as a rule, active = well fitted inhibition curve with a large enough effect; inconclusive = small, poorly fitted or top-dose-only effect, or effect the other way; inactive = flat fitted curve, though single readings scatter.

Experiment: VP16 counterscreen qHTS for inhibitors of ROR gamma transcriptional activity;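 also: Gal4-VP16 expression switched on by copper sulfate through the metallothionein promoter; nearly all actives have a fitted effect of over 50% in size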
Conditions: Drosophila S2 Gal4-VP16 UAS-luciferase, luminescence, 20 h; series mostly up to 53.6 µM; activity, negative = inhibition: at the top concentration
% is scaled to controls: 0 for no effect and ±100 for the full control effect; potency is read from the fitted curve at half-maximal effect.

SMILES	activity, negative = inhibition	Potency
COc1ccccc1N1CCN(C(=O)c2cc(=O)c3cc(C)ccc3o2)CC1	-0.286%	
COc1ccc(/C=N/NS(=O)(=O)c2ccc(NC(C)=O)cc2)cc1	2.73%	
CCOC(=O)C1(CCOc2ccccc2)CCN(Cc2ccc(C#CCCO)cc2)CC1	-12.6%	
C/C(=N\NC(=O)Cc1ccc(Br)cc1)c1cccnc1	-5.69%	
CCOc1ncccc1C(=O)NCCc1ccc(OC)cc1	-0.0396%	
COc1ccccc1CC(=O)NCCc1c[nH]c2ccccc12	1.31%	
Cc1ccc(C2=Nc3c(ccc4ccccc34)C(c3ccncc3)=NN2)cc1	3.1%	
COc1cc(NC(=O)CN2C(=O)NC(C)(c3ccc(OC(F)F)cc3)C2=O)cc(OC)c1OC (stereo not drawn)	0.174%	
CC(C)OCCCNC(=O)CN1C(=O)/C(=C/c2ccccc2F)Oc2ccccc21	-20.8%	
S=c1[nH]nc(-c2cccs2)n1/N=C/c1cccs1	-3.28%	
O=C(CCCN1C(=O)/C(=C/c2ccco2)SC1=S)Nc1ccccc1		12.6 µM (active)
Cc1ccc(NC(=O)C2CCCN2S(=O)(=O)c2cccc3cccnc23)c(C)c1 (stereo not drawn)	16.3%	
COc1cc([C@H](Cc2ccccc2)NC(C)=O)oc(=O)c1		11.2 µM (active)
COc1cc(/C=C(\C#N)c2nc3ccccc3[nH]2)ccc1O	4.23%	
COc1cc(C(=O)NCC2(c3ccccc3)CCCC2)ccc1OC(C)C	4.67%	
O=C(CCCO)N/N=C/c1cc(Br)ccc1O		12.6 µM (active)
Cc1ccc(NC(=O)NC(=O)c2ccccc2)cc1F	-12.3%	
CCCNC(=O)COc1coc(CN2CCN(Cc3ccccc3)CC2)cc1=O	-4%	
COc1ccc(C2=Nn3c(nnc3-c3ccccc3O)SC2)cc1	-17%	
O=[N+]([O-])c1ccc2c(c1)Nc1nc3ccccc3nc1N2	5.07%	
S=c1[nH]nc(-c2ccco2)n1/N=C/c1ccccc1	0.747%	
CSc1sc(C(=O)NNC(=O)c2ccc(Cl)cc2)c2c1C=CCC2	4.81%	

SMILES	activity, negative = inhibition	Potency
CN1C(=O)CN2CCc3ccccc3C2c2cc(Cl)ccc21 (stereo not drawn)	-3.01%	
Cc1cccc(NC(=O)COC(=O)CCc2ccccc2)c1C	-0.134%	
CCNC(=S)N1CCN(C(=O)c2ccco2)CC1	-4.45%	
CCOC(=O)c1c(C)[nH]c(C(=O)NCc2ccccc2OC)c1C	-2.66%	
CCOC(=O)N/N=C/c1cn(Cc2ccccc2Cl)c2ccccc12	-29.6%	
COc1ccc(-c2cn(-c3ccc(OC)cc3)c(=S)[nH]2)cc1		1.41 µM (active)
Cc1ccccc1-c1n[nH]c(=S)n1/N=C/c1ccc(-c2ccccc2Br)o1	-9.75%	
CC(=O)c1ccc(NC(=O)c2ccc(-n3cncn3)c([N+](=O)[O-])c2)cc1	-10.1%	
COc1ccccc1NC(=O)c1ccc(C)s1	6.7%	
COc1ccc(NC(=O)/C(Cl)=C(/Cl)S(=O)Cc2ccc(C)cc2)cn1 (stereo not drawn)	-8.88%	
CC1(C)Cc2cccc(OCC(=O)NCc3ccccc3)c2O1	-10.3%	
CC1CCCCN1C(=O)CCS(=O)(=O)Cc1ccccc1 (stereo not drawn)	1.9%	
CCN(C(=O)C1CCCN(c2nc(-c3ccc(OC)cc3)no2)C1)c1ccc(OC)cc1 (stereo not drawn)	2.87%	
COc1cc(/C=N\NC(=O)C2C(=O)NCC2c2ccccc2)cc(OC)c1O (stereo not drawn)	-3.59%	
CC(=O)NC(=S)Nc1ccc(NC(=S)NC(=O)c2ccc([N+](=O)[O-])cc2)cc1	-20.7%	
COc1ccc(Cl)cc1C(=O)NNC(=S)NC1CCCC1	-20.9%	
COc1ccc(C(=O)NC2CCN(C(=S)NCCc3ccccc3)CC2)cc1	6%	
O=C1C=C(c2ccc(Cl)cc2)C(=O)N1Nc1ccccc1		3.98 µM (active)
CC(C)CC(=O)Nc1ccc(Cc2ccncc2)cc1	2.31%	
Cc1cccc(NC(=O)c2cccnc2Cl)n1	6.9%	
CCN(CC)C(=O)COc1coc(CN2CCN(Cc3ccccc3)CC2)cc1=O	2.76%	
O=C(Nc1ccc(NC(=O)c2ccccc2F)cc1)c1ccccc1F	-2.15%	

SMILES	activity, negative = inhibition	Potency
O=c1c2ccccc2nc(N/N=C/c2ccccc2)n1O	-13.5%	
COc1cccc(Cn2cc(/C=N/NC(=O)c3cc(O)cc(O)c3)c3ccccc32)c1	-2.82%	
CN(Cc1nc2ccccc2s1)C(=O)c1ccc(F)cc1	6.74%	
C=CCn1c(SCC(=O)NC)nnc1C12CC3CC(CC(C3)C1)C2	0.249%	
COCCCNC(=S)NC(=O)c1ccc([N+](=O)[O-])cc1		17.8 µM (active)
COc1cccc(-n2cc(C(=O)O)c3ccccc3c2=O)c1	-0.477%	
Cc1cccc(C(=O)NC(=S)N(C)C2CCCCC2)c1		2.24 µM (active)
Cc1ccc(OCc2n[nH]c(=S)n2-c2ccc(C)cc2)cc1	-10.9%	
S=C(Nc1cccc(Cl)c1)Nc1ccc2cn[nH]c2c1	-2.76%	
O=C(/C=C/c1ccco1)NC(=S)N1CCCCC1		22.4 µM (active)
CCOC(=O)/C(=C\c1ccc([N+](=O)[O-])cc1)C(=O)c1cc(C(C)=O)c(Nc2ccccc2)s1		5.62 µM (active)
Cc1ccccc1OCC(=O)Nc1ccc(S(=O)(=O)N2CCOCC2)cc1	9.7%	
Cc1ccc(-n2c(C)nnc2SCC(=O)NC2CC2)cc1	1.94%	
Cc1ccc(-c2ccc(=O)n(Cc3ccc(F)cc3Cl)n2)cc1	-19%	
COC(=O)c1ccccc1NC(=O)CSc1n[nH]c(-c2ccncc2)n1	2.2%	
C/C(=N/OC(=O)c1ccc(Br)cc1)c1ccc(C)cc1	-11%	
CC1CCCN(S(=O)(=O)c2ccc(-c3ccc(=O)[nH]n3)o2)C1 (stereo not drawn)	-0.807%	
CCNC(=O)CCc1nc(-c2ccc(C(C)(C)C)cc2)no1		2.51 µM (active)
C/C(=N\Nc1nc2ccccc2[nH]1)c1cccs1		6.31 µM (active)
COc1ccc(-c2nnc(NC(=O)CS(=O)(=O)c3ccc(Cl)cc3)o2)c(OC)c1	-16.2%	
Cc1ccc(C2=C/C(=C\c3cccnc3)C(=O)O2)cc1	-8.91%	
CCOc1ccc(-n2c(SCC(=O)OC)nc3sc4c(c3c2=O)CCN(C)C4)cc1	-2.56%	

SMILES	activity, negative = inhibition	Potency
COc1cccc(NC(=O)c2ccc(S(=O)(=O)N(C)C)cc2)c1	24.2%	
Cc1cccc(OCC(=O)NCCCNC(=O)c2ccccn2)c1	4.73%	
O=C(NCc1ccco1)c1cccn2c(=O)c3c4c(sc3nc12)CCCC4		11.2 µM (active)
CC(=O)N(CCCN(C)C)c1nc2ccc(C)cc2s1	-1.15%	
Cc1cc(C(=O)Cn2cnc3cc([N+](=O)[O-])ccc3c2=O)c(C)n1CC1CCCO1 (stereo not drawn)	9.33%	
CSc1nc2ccc(S(=O)(=O)N3CCc4ccccc43)cc2s1	-40.6%	
O=C(NC(=S)N1CCN(Cc2ccccc2)CC1)c1ccccc1		3.55 µM (active)
CC1(C(=O)NCCc2c[nH]c3ccccc23)C=CC2(CCCCC2)N1C(=O)c1ccccc1 (stereo not drawn)	-17.5%	
Cc1ccc(S(=O)(=O)c2ccc(Oc3ccccc3)cc2)cc1	-26.4%	
O=C(CSc1ncn[nH]1)Nc1nc(-c2cccc([N+](=O)[O-])c2)cs1		17.8 µM (active)
O=C(Nc1ccc(N2CCOCC2)c(Cl)c1)c1ccc(S(=O)(=O)N2CCOCC2)cc1	-8.97%	
FC(F)(F)C1CCCN(c2nsc3ccccc23)C1 (stereo not drawn)		28.2 µM (active)
CCCC(C)c1nnc(NC(=O)C2CC(=O)N(c3ccc(OCC)cc3)C2)s1 (stereo not drawn)	4.36%	
COc1ccc(C2CC(=O)Nc3cc(C)c(C)cc32)c(OC)c1OC (stereo not drawn)	0.0143%	
CC(=O)N/C(=N/c1nc(C)cc(C)n1)Nc1ccc(F)cc1F	5.33%	
COc1ccc(-c2cc(=O)oc3cc(OCC(=O)N(C)C4CCS(=O)(=O)C4)ccc23)cc1 (stereo not drawn)	-13%	
Cc1cccc(NC(=S)NCc2ccc3[nH]c4c(c3c2)CCCC4)c1		7.08 µM (active)
Cc1cccc(NC(=O)c2cccc(C(=O)Nc3cccc(C)c3C)n2)c1C	19%	
O=C(COC(=O)/C(=C/c1cccs1)c1cccs1)NCc1ccccc1Cl		0.631 µM (active)
COc1ccc(S(=O)(=O)Nc2cccnc2)c(Cl)c1Cl	-4.29%	
Cc1ccc(/C=C2\SC(=S)N(CCC(=O)Nc3ccc(O)cc3)C2=O)cc1	7.84%	
COc1cc(OC)c(/C=N/NC(=O)c2ccc([N+](=O)[O-])cc2)cc1Br	10.7%	

SMILES	activity, negative = inhibition	Potency
COc1ccc(CNC(=O)c2ccc(Br)s2)cc1OC	-1.61%	
COc1ccc(CC(=O)NCC(=O)N/N=C/c2cc(Br)ccc2OC)cc1	-1.29%	
CN(C)CCCN(C(=O)c1ccc(S(=O)(=O)N2CCCCCC2)cc1)c1nc2ccc(Br)cc2s1		17.8 µM (active)
COc1ccc(NC(=O)CN2C(=O)COc3ccc(S(=O)(=O)N4CCOCC4)cc32)cc1	2.73%	
O=C(O)CSCC(=O)Nc1cccc(C(F)(F)F)c1	10.4%	
Cc1ccc(-n2[nH]c(C)c(/C=N/N3C(=O)c4cccc5cccc(c45)C3=O)c2=O)cc1		12.6 µM (active)
O=C(c1ccco1)N(Cc1nc2ccccc2c(=O)[nH]1)C1CCCC1		8.91 µM (active)
Cc1noc(C)c1C(=O)OCC(=O)/C=C1\N(C)c2ccccc2C1(C)C	-5.14%	
O=C1C[C@@H](c2ccc3ccccc3c2)N1S(=O)(=O)c1ccccc1[N+](=O)[O-]	-6.73%	
COc1cc(NC(=O)C2=C(C)OCCS2)c(Cl)cc1C(=O)NCCN1CCN(C)CC1	-7.6%	
CCc1ccc(-c2nn(-c3ccccc3)cc2CSC(=N)N)cc1		20 µM (active)
COC(=O)[C@H](C)NC(=O)Nc1ccc(OC(F)(F)F)cc1	5.72%	
Cc1c(NC(=O)/C=C/C(=O)O)cccc1[N+](=O)[O-]	-4.39%	
O=C(Cc1cccs1)Nc1nnc(C2CC2)s1	1.44%	
O=c1[nH][nH]c(=O)c2cc(N3CCCC3)ccc12	1.98%	
COC(=O)CN1C(=O)[C@H]2[C@@H](/C=C/c3ccccc3)N3C(=O)CN(CC4CC4)C(=O)[C@@]3(Cc3ccccc3)[C@H]2C1=O	3.02%	
COCC1CCN(C(=O)CCc2nnc(C3(c4ccc(Cl)cc4)CCC3)o2)C1 (stereo not drawn)	27.7%	
Cc1cc2c(c(=O)n1Cc1ccccc1)C1O[C@](CCCCN3C(=O)c4ccccc4C3=O)(Cc3ccccc31)O2	-4.77% [at 10 µM]	
Cc1cccc(-c2nc(CS(=O)CC(=O)NC(C)CCc3ccccc3)c(C)o2)c1 (stereo not drawn)	3.03%	
Nc1ncc(CN2CCCC(C(=O)Nc3ccc(-c4ccco4)cc3)C2)cn1 (stereo not drawn)	2.6%	
